Assay results as given in PubChem BioAssay (Tox21).
Inconclusive results are not listed. A number with no mark means an inactive call. Activity calls are given as the source filed them. Calls follow the shape of the dose curve; as a rule, active = well fitted cell-killing curve with a large enough effect in the repeat runs; inconclusive = weak or mixed curves, or effect the other way; inactive = flat fitted curve, though single readings scatter.

assay: qHTS assay to identify small molecule agonists of the constitutive androstane receptor (CAR) signaling pathway - cell viability counter screen (AID 1224836); settings: HepG2-CYP2B6-hCAR viability, CellTiter-Fluor, 23 h, PK11195 added to every well; series mostly up to 92.4 µM; viability change, negative = cytotoxic: at the top concentration; also: nearly all actives have a fitted effect of over 45% in size
Summary of the method: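 Multiplexed viability check: HepG2-CYP2B6-hCAR cells, 15-point compound dosing, 0.75 uM PK11195 final, 23 h at 37 C, CellTiter-Fluor fluorescence.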
% is scaled to controls: 0 for no effect and ±100 for the full control effect; potency is read from the fitted curve at half-maximal effect.

SMILES	viability change, negative = cytotoxic	Potency
Brc1ccc(Oc2ccc(Br)cc2Br)c(Br)c1	-7.74%	–
CC[C@H](C)[C@H]1O[C@]2(C=C[C@@H]1C)C[C@@H]1C[C@@H](C/C=C(\C)[C@@H](O[C@H]3C[C@H](OC)[C@@H](O[C@H]4C[C@H](OC)[C@@H](NC)[C@H](C)O4)[C@H](C)O3)[C@@H](C)/C=C/C=C3\CO[C@@H]4[C@H](O)C(C)=C[C@@H](C(=O)O1)[C@]34O)O2	–	12.2 µM (active)
CSC(=O)c1c(C(F)F)nc(C(F)(F)F)c(C(=O)SC)c1CC(C)C	-9.82%	–
Oc1cc(Cl)cc(Cl)c1	5.04%	–
CNC(C)(C)Cc1ccccc1	4.33% [at 42.5 µM]	–
CC(C)[C@@H](Nc1ccc(C(F)(F)F)cc1Cl)C(=O)OC(C#N)c1cccc(Oc2ccccc2)c1 (stereo not given in full)	2.53%	–
Cc1ccc([N+](=O)[O-])[c]2c1[O][Hg]2	–	9.44 µM (active)
CC(C)N(C(=O)SC/C(Cl)=C/Cl)C(C)C	2.23%	–
C[C@]12CC[C@H]3[C@@H](CCC4=CC(=O)CC[C@@H]43)[C@@H]1CC[C@@H]2OC(=O)CCc1ccco1	6.52% [at 42.5 µM]	–
CNC(=O)O/N=C(\C)C(C)S(C)(=O)=O (stereo not given)	0.839% [at 872 µM]	–
CC1(C)[C@H](/C=C2\CCSC2=O)[C@@H]1C(=O)OCc1coc(Cc2ccccc2)c1	-20.6%	–
Fc1ccc(C(OCCN2CCN(CCCc3ccccc3)CC2)c2ccc(F)cc2)cc1	–	21.1 µM (active)
CN(C)c1ccc(N)cc1	–	59.6 µM (active)
CC(C)C(Nc1ccc(C(F)(F)F)cc1Cl)C(=O)OC(C#N)c1cccc(Oc2ccccc2)c1 (stereo not given)	1.35%	–
N#CSCc1ccccc1	-11.3%	–
